The values below come from PMC7862700, “An all-to-all approach to the identification of sequence-specific readers for epigenetic DNA modifications on cytosine”.

What all share (experiment): DAPPL (digital affinity profiling via proximity ligation, sequencing); 10 mM Tris-HCl pH 7.5, 50 mM NaCl, 1 mM DTT, 4% glycerol, room temperature, 30 min; GST-TFs on glutathione beads, 16-mer random dsDNA library, 0.1% formaldehyde crosslink after washing; high values mean tight binding
What all share (conditions): protein: recombinant; tags: N-terminal GST; dsDNA, one strand shown

The target in one experiment is T1, FLI1 (Homo sapiens, UniProt Q01543 1-452).
T1 sequence: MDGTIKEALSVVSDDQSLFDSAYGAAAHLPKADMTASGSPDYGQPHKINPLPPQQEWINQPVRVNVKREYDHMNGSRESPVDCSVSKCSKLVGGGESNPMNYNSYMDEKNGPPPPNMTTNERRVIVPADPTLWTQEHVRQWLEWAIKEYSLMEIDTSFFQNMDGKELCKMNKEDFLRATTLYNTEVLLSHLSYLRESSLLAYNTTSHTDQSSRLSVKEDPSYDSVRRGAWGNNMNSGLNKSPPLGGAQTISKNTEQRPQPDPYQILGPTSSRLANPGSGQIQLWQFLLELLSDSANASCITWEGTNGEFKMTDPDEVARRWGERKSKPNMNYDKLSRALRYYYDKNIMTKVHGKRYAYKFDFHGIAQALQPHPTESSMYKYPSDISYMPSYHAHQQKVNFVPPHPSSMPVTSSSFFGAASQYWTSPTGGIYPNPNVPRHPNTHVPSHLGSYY
An outline of the steps: (§1)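 Pools were built from human transcription factors expressed in yeast as GST fusions, captured on glutathione beads and DNA-barcoded, along with a tag-only sample. Incubation with 200 nmole of a 16-mer random double-stranded DNA library lasted 30 min at room temperature in Tris/NaCl/DTT/glycerol buffer, and was followed by washing, 0.1% formaldehyde crosslinking, proximity ligation, PCR amplification and Illumina NextSeq500 sequencing. Binding signal is the quotient of each hexamer's read frequency for a factor and its frequency for the tag-only sample.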

In another experiment the target is T2, ELK1 (Homo sapiens, UniProt P19419 1-428).
T2 sequence: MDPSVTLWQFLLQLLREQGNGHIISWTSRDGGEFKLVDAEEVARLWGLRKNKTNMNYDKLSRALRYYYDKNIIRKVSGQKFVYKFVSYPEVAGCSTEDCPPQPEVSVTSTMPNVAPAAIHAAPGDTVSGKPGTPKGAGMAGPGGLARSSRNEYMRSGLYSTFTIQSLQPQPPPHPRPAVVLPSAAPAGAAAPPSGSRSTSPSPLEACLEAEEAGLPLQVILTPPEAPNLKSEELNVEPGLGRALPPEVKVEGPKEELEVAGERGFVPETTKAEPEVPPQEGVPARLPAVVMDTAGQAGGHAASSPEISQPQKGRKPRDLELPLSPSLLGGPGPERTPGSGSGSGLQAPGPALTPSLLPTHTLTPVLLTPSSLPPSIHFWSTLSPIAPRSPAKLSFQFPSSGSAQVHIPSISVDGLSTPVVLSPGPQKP
Summed up: as §1

In a further experiment the target is T3, GABPA (Homo sapiens, UniProt Q06546 1-454).
T3 sequence: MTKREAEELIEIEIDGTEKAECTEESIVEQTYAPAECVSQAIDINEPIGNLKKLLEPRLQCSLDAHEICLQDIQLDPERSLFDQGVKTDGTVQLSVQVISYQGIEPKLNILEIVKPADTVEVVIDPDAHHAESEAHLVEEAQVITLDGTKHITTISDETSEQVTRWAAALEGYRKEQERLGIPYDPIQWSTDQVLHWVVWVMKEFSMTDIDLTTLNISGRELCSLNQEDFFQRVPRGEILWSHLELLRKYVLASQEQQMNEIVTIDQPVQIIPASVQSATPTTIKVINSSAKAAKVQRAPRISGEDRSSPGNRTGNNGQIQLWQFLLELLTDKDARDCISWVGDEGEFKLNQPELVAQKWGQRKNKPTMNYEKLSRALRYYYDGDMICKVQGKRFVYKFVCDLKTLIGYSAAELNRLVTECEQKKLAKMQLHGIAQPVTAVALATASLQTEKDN
Summed up:
as §1

For the next experiment, the target named is T4, ERG (Homo sapiens, UniProt P11308 1-479).
T4 sequence: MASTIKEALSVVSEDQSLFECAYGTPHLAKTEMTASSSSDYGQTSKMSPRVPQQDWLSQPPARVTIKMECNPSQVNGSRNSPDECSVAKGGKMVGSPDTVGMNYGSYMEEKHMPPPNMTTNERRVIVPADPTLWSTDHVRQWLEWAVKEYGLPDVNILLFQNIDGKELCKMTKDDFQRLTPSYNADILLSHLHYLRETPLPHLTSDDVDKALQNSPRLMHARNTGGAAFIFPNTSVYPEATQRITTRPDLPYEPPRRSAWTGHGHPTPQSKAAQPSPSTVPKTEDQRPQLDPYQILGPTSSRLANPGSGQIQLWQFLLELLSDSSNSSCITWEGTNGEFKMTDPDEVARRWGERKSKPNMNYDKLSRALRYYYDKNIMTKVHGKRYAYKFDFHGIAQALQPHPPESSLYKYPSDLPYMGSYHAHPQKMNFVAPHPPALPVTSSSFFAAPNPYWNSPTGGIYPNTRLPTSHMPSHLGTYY
An outline of the steps: as §1

In the next experiment the target is ELF1 (Homo sapiens, UniProt P32519 1-619). An outline of the steps:
as §1

The target of the next experiment is T5, EHF (Homo sapiens, UniProt Q9NZC4 1-300).
T5 sequence: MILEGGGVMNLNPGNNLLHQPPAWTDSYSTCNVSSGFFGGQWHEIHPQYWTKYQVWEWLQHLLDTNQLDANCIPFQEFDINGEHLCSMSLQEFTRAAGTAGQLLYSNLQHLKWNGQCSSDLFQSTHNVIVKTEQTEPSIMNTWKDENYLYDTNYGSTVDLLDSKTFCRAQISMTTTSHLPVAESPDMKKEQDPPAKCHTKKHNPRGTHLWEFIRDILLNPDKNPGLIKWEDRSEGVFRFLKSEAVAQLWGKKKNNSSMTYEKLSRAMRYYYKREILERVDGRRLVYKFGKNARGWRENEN
An outline of the steps:
as §1

A further experiment addresses SPI1 (Homo sapiens, UniProt P17947 1-270). Summed up:
as §1

Another experiment concerns the target SPIB (Homo sapiens, UniProt Q01892 1-262). An outline of the steps: as §1
Another experiment has as its target T6, ELK3 (Homo sapiens, UniProt P41970 1-407).
T6 sequence: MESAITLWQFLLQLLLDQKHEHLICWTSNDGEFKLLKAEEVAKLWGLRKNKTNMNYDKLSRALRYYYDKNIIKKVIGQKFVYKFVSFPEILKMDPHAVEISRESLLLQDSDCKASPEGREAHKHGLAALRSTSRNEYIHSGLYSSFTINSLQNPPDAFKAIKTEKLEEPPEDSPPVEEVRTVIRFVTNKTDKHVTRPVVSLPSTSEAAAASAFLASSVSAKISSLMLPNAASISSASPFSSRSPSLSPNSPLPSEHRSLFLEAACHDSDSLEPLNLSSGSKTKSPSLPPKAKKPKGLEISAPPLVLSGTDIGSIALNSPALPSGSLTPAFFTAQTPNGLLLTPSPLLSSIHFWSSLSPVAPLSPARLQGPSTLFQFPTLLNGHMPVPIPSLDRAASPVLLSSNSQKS
Summed up: as §1

Sequence of ELF1 (P32519 whole entry): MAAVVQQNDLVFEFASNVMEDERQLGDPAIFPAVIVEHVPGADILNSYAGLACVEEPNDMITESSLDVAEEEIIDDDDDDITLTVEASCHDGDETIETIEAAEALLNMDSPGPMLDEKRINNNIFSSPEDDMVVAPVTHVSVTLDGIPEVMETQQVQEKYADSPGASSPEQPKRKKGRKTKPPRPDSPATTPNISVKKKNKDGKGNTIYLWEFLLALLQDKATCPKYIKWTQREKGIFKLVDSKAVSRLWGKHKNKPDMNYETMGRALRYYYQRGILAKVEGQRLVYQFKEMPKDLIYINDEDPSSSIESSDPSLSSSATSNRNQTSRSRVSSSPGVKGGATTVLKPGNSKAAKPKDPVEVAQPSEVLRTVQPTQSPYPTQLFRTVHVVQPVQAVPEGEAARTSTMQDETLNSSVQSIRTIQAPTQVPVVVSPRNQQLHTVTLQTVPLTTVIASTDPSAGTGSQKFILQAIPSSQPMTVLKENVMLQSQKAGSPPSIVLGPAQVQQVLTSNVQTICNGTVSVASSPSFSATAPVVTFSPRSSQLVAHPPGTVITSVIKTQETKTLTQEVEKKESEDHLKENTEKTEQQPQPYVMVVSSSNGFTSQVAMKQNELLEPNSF
Sequence of SPIB (Q01892 whole entry): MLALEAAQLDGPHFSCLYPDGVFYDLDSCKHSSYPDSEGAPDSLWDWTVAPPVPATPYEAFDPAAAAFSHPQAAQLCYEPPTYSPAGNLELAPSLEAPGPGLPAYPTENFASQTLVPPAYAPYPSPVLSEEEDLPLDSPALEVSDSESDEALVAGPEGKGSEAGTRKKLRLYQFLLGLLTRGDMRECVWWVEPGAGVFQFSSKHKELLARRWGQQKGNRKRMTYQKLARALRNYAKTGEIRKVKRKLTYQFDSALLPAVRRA

On to TTATAC, for which the binding signal with FLI1 was 1.55 fold enrichment (6-mer frequency, TF over GST control); with ELK1 it was 1.42 fold enrichment (6-mer frequency, TF over GST control); with GABPA, 1.39 fold enrichment (6-mer frequency, TF over GST control); in the experiment with ERG it was 1.35 fold enrichment (6-mer frequency, TF over GST control); in the experiment with ELF1, 1.4 fold enrichment (6-mer frequency, TF over GST control); in the experiment with EHF it was 1.42 fold enrichment (6-mer frequency, TF over GST control). Moreover, the binding signal was 1.3 fold enrichment (6-mer frequency, TF over GST control) with SPI1; 1.43 fold enrichment (6-mer frequency, TF over GST control) with SPIB; 1.35 fold enrichment (6-mer frequency, TF over GST control) with ELK3.

For the sequence ATCCTC, the binding signal in the experiment with FLI1 was 1.48 fold enrichment (6-mer frequency, TF over GST control); in the experiment with ELK1, 1.47 fold enrichment (6-mer frequency, TF over GST control); in the experiment with GABPA, 1.55 fold enrichment (6-mer frequency, TF over GST control); with ERG, 1.52 fold enrichment (6-mer frequency, TF over GST control); with ELF1, 1.48 fold enrichment (6-mer frequency, TF over GST control); with EHF, 1.39 fold enrichment (6-mer frequency, TF over GST control). In addition, the binding signal is 1.51 fold enrichment (6-mer frequency, TF over GST control) with SPI1; 1.41 fold enrichment (6-mer frequency, TF over GST control) with SPIB; 1.36 fold enrichment (6-mer frequency, TF over GST control) with ELK3.

ACTATA: the binding signal is 1.37 fold enrichment (6-mer frequency, TF over GST control) with FLI1; 1.28 fold enrichment (6-mer frequency, TF over GST control) with ELK1; 1.33 fold enrichment (6-mer frequency, TF over GST control) in the experiment with GABPA; 1.31 fold enrichment (6-mer frequency, TF over GST control) with ERG; 1.33 fold enrichment (6-mer frequency, TF over GST control) with ELF1; 1.29 fold enrichment (6-mer frequency, TF over GST control) with EHF. Also, the binding signal was 1.43 fold enrichment (6-mer frequency, TF over GST control) with SPI1; 1.28 fold enrichment (6-mer frequency, TF over GST control) in the experiment with SPIB; 1.29 fold enrichment (6-mer frequency, TF over GST control) with ELK3.

GTTAAC: the binding signal with FLI1 is 1.04 fold enrichment (6-mer frequency, TF over GST control); with ELK1, 1.22 fold enrichment (6-mer frequency, TF over GST control); with GABPA, 1.13 fold enrichment (6-mer frequency, TF over GST control); with ERG it was 1.15 fold enrichment (6-mer frequency, TF over GST control); with ELF1 it was 1.14 fold enrichment (6-mer frequency, TF over GST control); in the experiment with EHF it was 1.11 fold enrichment (6-mer frequency, TF over GST control). Also, the binding signal is 1.15 fold enrichment (6-mer frequency, TF over GST control) in the experiment with SPI1; 1.12 fold enrichment (6-mer frequency, TF over GST control) with SPIB; 1.23 fold enrichment (6-mer frequency, TF over GST control) with ELK3.

Consider CTTGCC, for which the binding signal with FLI1 is 1.29 fold enrichment (6-mer frequency, TF over GST control); in the experiment with ELK1, 1.17 fold enrichment (6-mer frequency, TF over GST control); with GABPA, 1.3 fold enrichment (6-mer frequency, TF over GST control); in the experiment with ERG it was 1.24 fold enrichment (6-mer frequency, TF over GST control); with ELF1, 1.29 fold enrichment (6-mer frequency, TF over GST control); with EHF, 1.33 fold enrichment (6-mer frequency, TF over GST control). Besides, the binding signal with SPI1 is 1.38 fold enrichment (6-mer frequency, TF over GST control); with SPIB, 1.22 fold enrichment (6-mer frequency, TF over GST control); with ELK3, 1.3 fold enrichment (6-mer frequency, TF over GST control).

For CTTAGG, the binding signal with FLI1 is 1.1 fold enrichment (6-mer frequency, TF over GST control); in the experiment with ELK1 it was 1.12 fold enrichment (6-mer frequency, TF over GST control); with GABPA, 1.15 fold enrichment (6-mer frequency, TF over GST control); in the experiment with ERG it was 1.19 fold enrichment (6-mer frequency, TF over GST control); with ELF1 it was 1.17 fold enrichment (6-mer frequency, TF over GST control); in the experiment with EHF, 1.14 fold enrichment (6-mer frequency, TF over GST control). Further, the binding signal with SPI1 was 1.09 fold enrichment (6-mer frequency, TF over GST control); in the experiment with SPIB, 1.08 fold enrichment (6-mer frequency, TF over GST control); with ELK3, 1.05 fold enrichment (6-mer frequency, TF over GST control).

Consider ATGAAA, for which the binding signal was 1.11 fold enrichment (6-mer frequency, TF over GST control) in the experiment with FLI1; 1.17 fold enrichment (6-mer frequency, TF over GST control) in the experiment with ELK1; 1.16 fold enrichment (6-mer frequency, TF over GST control) with GABPA; 1.17 fold enrichment (6-mer frequency, TF over GST control) with ERG; 1.2 fold enrichment (6-mer frequency, TF over GST control) in the experiment with ELF1; 1.16 fold enrichment (6-mer frequency, TF over GST control) with EHF. Moreover, the binding signal with SPI1 is 1.2 fold enrichment (6-mer frequency, TF over GST control); with SPIB it was 1.15 fold enrichment (6-mer frequency, TF over GST control); in the experiment with ELK3, 1.06 fold enrichment (6-mer frequency, TF over GST control).

As to CCATAT, the binding signal with FLI1 is 1.23 fold enrichment (6-mer frequency, TF over GST control); with ELK1, 1.24 fold enrichment (6-mer frequency, TF over GST control); with GABPA it was 1.19 fold enrichment (6-mer frequency, TF over GST control); in the experiment with ERG, 1.37 fold enrichment (6-mer frequency, TF over GST control); with ELF1 it was 1.22 fold enrichment (6-mer frequency, TF over GST control); with EHF it was 1.22 fold enrichment (6-mer frequency, TF over GST control). The binding signal with SPI1 is 1.16 fold enrichment (6-mer frequency, TF over GST control); in the experiment with SPIB, 1.26 fold enrichment (6-mer frequency, TF over GST control); with ELK3, 1.26 fold enrichment (6-mer frequency, TF over GST control).
